Hits are enriched below; roughly 3.2% of the tested compounds scored in any of these assays.
GLP-1R inv ag = GLP-1 receptor (human) inverse agonism. P43220. HEK293 GLP-1R CRE-luciferase, luminescence, 24 h; GLP-1R form is constitutively active. Potency, µM (doses to about 38.3 µM), for inactives: at the highest dose activity change, negative = inhibition, usual class: inhibitors. hit rate 1.6% among 410,000. AID 624417; also: % is scaled to controls: 0 for no effect and ±100 for the full control effect; nearly all actives have a fitted effect of over 55% in size
Target sequence (P43220 whole entry, looked up): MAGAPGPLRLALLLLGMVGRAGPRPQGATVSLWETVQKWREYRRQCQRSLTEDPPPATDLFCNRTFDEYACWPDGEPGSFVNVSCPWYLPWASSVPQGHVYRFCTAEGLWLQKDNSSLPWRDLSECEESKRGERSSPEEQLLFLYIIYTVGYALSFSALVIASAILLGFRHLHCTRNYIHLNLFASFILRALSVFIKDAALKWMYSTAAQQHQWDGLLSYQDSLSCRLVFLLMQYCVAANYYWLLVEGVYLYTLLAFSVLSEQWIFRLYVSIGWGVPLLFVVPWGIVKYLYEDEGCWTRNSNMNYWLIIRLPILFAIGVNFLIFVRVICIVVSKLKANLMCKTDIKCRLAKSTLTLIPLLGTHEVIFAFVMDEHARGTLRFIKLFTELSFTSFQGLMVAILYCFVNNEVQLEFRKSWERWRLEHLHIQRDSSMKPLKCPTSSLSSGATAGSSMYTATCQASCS
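qHTS in 1536-well format: reporter HEK293 cells expressing constitutive GLP-1R activity in DMEM + 10% Nu serum, 24 hr with compounds at 37 deg C, luminescence read after 12 min with detection reagent.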
ClpP mod = qHTS Assay for Activators of ClpP; ATP-dependent Clp protease proteolytic subunit (Bacillus subtilis (strain 168)), P80244; purified B. subtilis ClpP, FRET peptide cleavage, 20 min; Potency, µM (titrated, usually from 57.5 µM), for the others: at the top dose activity change, negative = active; hit rate 1.9% among 340,000; active = well fitted falling curve with a large enough effect; inconclusive = small, poorly fitted or top-dose-only effect; inactive = no such curve, though single readings can be large or run the other way; also: the source files actives as falling curves though it sought activators and does not explain the sign; nearly all actives have a fitted effect of over 65% in size
Target sequence (P80244 whole entry, looked up): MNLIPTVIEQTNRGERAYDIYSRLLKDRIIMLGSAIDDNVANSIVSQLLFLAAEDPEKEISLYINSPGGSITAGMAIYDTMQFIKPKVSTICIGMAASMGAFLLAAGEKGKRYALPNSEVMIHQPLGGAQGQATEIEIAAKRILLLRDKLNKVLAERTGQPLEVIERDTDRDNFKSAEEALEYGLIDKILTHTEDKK
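FRET quenching reversal measured ClpP activation: 10 microg/mL B. subtilis ClpP at pH 8 with the FRET-FV decapeptide, read at 430 nm after 320 nm excitation. The 20-min minus 0-min signal was scaled between DMSO/no-enzyme wells and ADEP (5.8 microM final).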
GLP-1R agonist = GLP-1 receptor (human) agonism; P43220; HEK293 GLP-1R CRE-luciferase, luminescence, 4-6 h; cells express a hypersensitive GLP-1R form; Potency, µM (series often up to 45.6 µM), without a hit: at the highest dose activation, hits mostly activators; hit rate 0.007% among 380,000; AID 624172; also: % of control where 0% means no effect
GLP1R cytotox = cytotoxicity in counter-screen for GLP-1R inverse agonists. Potency, µM (top dose mostly 38.3 µM), without a hit: at the highest dose activity change, negative = inhibition, most hits filed as inhibitors. HEK293 cAMP-luciferase reporter cells, luminescence, 24 h. AID 624418. hit rate 0.13% among 410,000;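 also: loss of luciferase light is scored as toxicity; % is scaled to controls: 0 for no effect and ±100 for the full control effect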
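Quantitative HTS format, 1536 wells, 200 cells/uL seeded. Compounds: 23 nL, 24 h, 37 °C. Detection: luciferase reagent, luminescence at 12 min RT; decreased signal taken as cytotoxic.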
Active calls of the source: *; ? = inconclusive; / = no result shown; [ ] = dose if it differs, or a comment. Unless noted, calls follow the shape of the dose curve; as a rule, active = well fitted curve in the direction sought with a large enough effect; inconclusive = small, poorly fitted or top-dose-only effect, or another doubt; inactive = no such curve, though single readings can be large; an effect the other way counts as inactive or inconclusive. Potency is read from the fitted curve at half-maximal effect.

SMILES	GLP-1R inv ag	ClpP mod	GLP-1R agonist	GLP1R cytotox
CN(C(=O)COc1ccc2ccc(=O)oc2c1)C1CCS(=O)(=O)C1 (centres undefined)	10.0%	4.2%	-1.5%	-2.6%
CC(C)(O)C(=O)NN(Cc1ccccc1)c1ccccc1	-5.7%	/	1.2%	0.7%
CN(C)C(=O)COc1ccc2ccc(=O)oc2c1	0.1%	31.6µM*	-0.9%	11.5%
CCOC(=O)N1CCC(N(CCN(C)C)C(=S)Nc2cc(Cl)ccc2C)CC1	5.62µM*	/	11.5%	?
O=C(Nc1ccccc1)C1C2CCC3C(CCC21)C3(Cl)Cl (centres undefined)	6.31µM*	1.6%	-4.0%	-16.0%
Cc1cccc(C)c1NC(=O)CSCc1cnn(-c2ccccc2)c1-n1cccc1	?	1.8%	/	2.6%
Oc1c(C(c2ccccc2)N2CCC(O)CC2)sc2nc(-c3ccco3)nn12 (centres undefined)	3.1%	0.0%	/	8.2%
COC(=O)c1ccc(CN2CCCC(CNC(=O)Cc3ccc(OC)cc3)C2)cc1 (centres undefined)	-16.2%	2.2%	-1.8%	-12.6%
CCOc1ccc(C2c3[nH]c4ccccc4c3CCN2C(=O)CSc2ccccc2)cc1 (centres undefined)	5.01µM*	-1.9%	/	3.1%
Cc1ccc(OCC(=O)Nc2nnc(SCc3cc(=O)n4cc(C)ccc4n3)s2)cc1	6.5%	-10.8%	/	8.4%
CN1[C@@H]2CC[C@H]1CC(OC(c1ccccc1)c1ccccc1)C2 (some centres undefined)	/	/	5.9%	/
COc1ccc2oc(C(=O)OCC(=O)Nc3ccc(OC)c(S(N)(=O)=O)c3)c(C)c2c1	9.0%	28.2µM*	1.6%	4.2%
N#Cc1nc(-c2ccc(COc3ccccc3)o2)oc1NCc1cccnc1	6.5%	?	/	-17.3%
COc1cc(OC)cc(C(=O)Nc2nc(CC(=O)NCCc3ccccc3)cs2)c1	?	1.1%	9.2%	-4.0%
CCc1ccccc1Nc1ncnc2c1cnn2-c1ccc(Cl)cc1	?	31.6µM*	/	-4.9%
COc1ccc(NC(=O)Cn2c3ncccc3c(=O)n2-c2ccc(C)c(C)c2)c(OC)c1	3.5%	-10.6%	/	6.5%
O=[N+]([O-])c1ccc(Nc2nc(N/N=C/c3cccc(F)c3)nc(N3CCCC3)n2)cc1	?	-0.6%	-8.2%	-1.9%[1.53 µM]
O=C1C2CCCCC2C(=O)N1c1ccc(S(=O)(=O)Nc2ncccn2)cc1 (centres undefined)	9.5%	15.8µM*	-2.8%	0.3%
COC(=O)c1cc(Cc2ccc(N)c(C(=O)OC)c2)ccc1N	-0.7%	28.2µM*	19.5%	-2.2%
Cc1cccc(NC(=S)NC(=O)c2cccs2)n1	10µM*	26.1%	?	?
CCOC(=O)c1nn(-c2ccccc2)c(=O)c2c(N)scc12	5.0%	-1.7%	1.4%	-5.7%
COc1ccc(C)cc1NC(=O)COC(C)=O	1.1%	-8.5%	-8.2%	8.1%
CN(C)c1ccc(CNC(=O)C(Cc2ccccc2)NS(=O)(=O)c2ccc3c(c2)oc(=O)n3C)cc1 (centres undefined)	4.6%	1.5%	/	-5.2%
O=C(Nc1cccc(F)c1)N1CCN(C/C=C/c2ccccc2)CC1	8.91µM*	-2.1%	-3.4%	-14.8%
CCOc1ccc(CNC(=O)c2ccc(NC(=O)N3CCSc4ncccc43)cc2)cc1	15.5%	?	/	-12.0%
SMILES	GLP-1R inv ag	ClpP mod	GLP-1R agonist	GLP1R cytotox
CC1CCN(c2ncnc3c2c(-c2ccccc2)cn3-c2ccc(Br)cc2)CC1	2.1%	-2.7%	/	9.9%
CN1CCC(OC(c2ccccc2)c2ccc(Cl)cc2)C1 (centres undefined)	3.16µM*	/	5.0%	?
COc1cccc(-c2cc(C(F)(F)F)nc(NCCc3ccccc3)n2)c1	?	28.2µM*	1.0%	2.9%
CCc1ccccc1NC(=S)NCCSc1ccc(Cl)cc1	7.08µM*	/	10.8%	?
Cc1ccc(S(=O)(=O)NCCCCCC(=O)Nc2ccccc2)cc1	14.7%	28.2µM*	-3.4%	-3.1%
Cc1ccc2occ(CC(=O)Nc3ccc(S(=O)(=O)N4CCCC(C)C4)cc3)c2c1 (centres undefined)	11.2µM*	-2.4%	/	0.0%
O=C(CSc1ccc(-c2nc3ccccc3[nH]2)cn1)Nc1ccc2c(c1)OCCO2	20.1%	25.1µM*	8.7%	-24.7%
COc1ccccc1N(C)S(=O)(=O)c1ccc(Cl)c(C(=O)N2CCC2)c1	-10.4%	17.8µM*	2.9%	3.6%
COc1ccc2oc(C(=O)OCC(=O)Nc3cc(S(=O)(=O)N4CCOCC4)ccc3C)c(C)c2c1	1.4%	/	12.6%	6.8%
O=C1CC2(CCN(C(=O)c3ccc(Br)cc3)CC2)Oc2ccccc21	?	31.6µM*	-4.4%	12.7%
CCOC(=O)COc1ccc(S(=O)(=O)N2CCN(c3ccccc3F)CC2)cc1	-14.1%	-1.1%	1.2%	1.5%
Clc1ccc(-c2ccc(/C=N/Nc3cc(N4CCOCC4)nc(N4CCOCC4)n3)o2)cc1	?	7.94µM*	-7.2%	111.2%
CCOC(=O)Cc1csc(SCC(=O)Nc2cc(Cl)ccc2Oc2ccccc2)n1	10µM*	-2.9%	-2.4%	26.1%
CCOC(=O)C1CCCN(S(=O)(=O)c2ccc(Cl)nc2)C1 (centres undefined)	5.6%	22.4µM*	-5.8%	13.7%
CCc1cccc2c1Sc1ccccc1CC2N1CCNCC1 (centres undefined)	8.91µM*	0.2%	4.1%	?
CCN(CC)c1ccc(/C=N/NC(=O)OC)c(O)c1	29.4%	-11.9%	6.4%	-20.7%
COC(=O)c1ccc(NC(=O)c2nc(S(=O)(=O)Cc3ccccc3F)ncc2Cl)cc1	/	6.9%	/	/
Cn1c(=O)c2c(nc(N3CCN(Cc4ccccc4)CC3)n2CC(=O)c2ccccc2)n(C)c1=O	0.0%	0.2%	0.3%	-3.6%
N/C(=N\OC(=O)c1cccc2ccccc12)c1ccccn1	?	/	10.2%	3.98µM*
Cc1cccc(NC(=O)CC2SC(=O)N(c3ccccc3)C2=O)c1 (centres undefined)	0.0%	35.5µM*	-19.4%	8.7%
O=C(O)COc1cccc2nsnc12	20.4%	-3.6%	-6.0%	8.9%
CCCCS/C(N)=N/N=C/c1cc(C)ccc1O	10µM*	-1.7%	35.3%	-13.7%
COc1ccc(C2=Nc3ccc(F)cc3NC(c3cccc(C(F)(F)F)c3)=N2)cc1	?	2.4%	/	-12.7%
COc1ccc2oc(C(=O)OCc3nnc(-c4ccccc4)o3)c(C)c2c1	11.5%	25.1µM*	-1.2%	0.4%
Cc1cccc(OCC(=O)Nc2ccc(C(=O)Nc3ccccc3C(=O)O)cc2)c1	-2.6%	-2.8%	3.1%	-5.9%
Cc1ccc(NC(=O)c2cccc(NC(=O)N3CCSc4ncccc43)c2)cc1Cl	6.3%	?	/	1.8%
